Screening results from PubChem BioAssay.
A selection: hits, their analogues and other compounds. The true share with any hit is near 8.8%.
LMNA splice mod: LMNA splicing modulation | HeLa LMNA splicing GFP/RFP minigene ratio, 48 h | Potency, µM (doses to about 46.1 µM), inactives show top-dose ratio change, negative = inhibition, actives largely listed as inhibitors | 0.01% of 200,000 active | AID 1487; active = well fitted inhibition curve with a large enough effect in the signal ratio, with a control signal flat, not every such curve was filed as active; inconclusive = small, poorly fitted or top-dose-only effect, or effect the other way, or a change in a side signal; the % refers to the signal ratio; also: % is scaled to controls: 0 for no effect and ±100 for the full control effect
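S3 HeLa stable clones carrying a lamin A-EGFP splicing minigene plus DsRed2 were seeded at 600 cells/well in Opti-MEM with 2% FBS, pin-dosed and incubated 48 h at 37°C. Acumen cytometry (488 nm) gave the GFP/RFP total-intensity ratio.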
HTT cytoprotect: protects HTT-Q103 PC12 cells, measured by ATP | PC12 HTT-Q103 induced, cytoprotection, ATP luminescence, 40 h | Potency, µM (top dose mostly 56.4 µM), without a hit: cytoprotection (ATP increase), most hits filed as activators | 0.14% of 230,000 active | AID 1471; active = well fitted curve in the direction sought with a large enough effect; inconclusive = small, poorly fitted or top-dose-only effect, or another doubt; inactive = no such curve, though single readings can be large; an effect the other way counts as inactive or inconclusive; also: % of control where 0% means no effect; nearly all actives have a fitted effect of over 45% in size
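ATP quantification (ATPlite) reports survival of PC12 cells in which tebufenozide, 100 nM final, switches on Htt exon 1 with 103 glutamines linked to GFP; compounds are titrated.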
HttQ103 aggreg: mutant huntingtin aggregation inhibition | PC12 HttQ103-GFP aggregates, Acumen cytometry, 40 h | Potency, µM (series often up to 46.1 µM), inactives show top-dose activity change, negative = inhibition, actives largely listed as inhibitors | 1.1% of 220,000 active | AID 1688; active = well fitted curve in the direction sought with a large enough effect; inconclusive = small, poorly fitted or top-dose-only effect, or another doubt; inactive = no such curve, though single readings can be large; an effect the other way counts as inactive or inconclusive; also: % is scaled to controls: 0 for no effect and ±100 for the full control effect; nearly all actives have a fitted effect of over 60% in size
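Aggregate formation scored by laser-scanning cytometer (488 excitation, 500–530 emission) in lysed PC12 cells expressing Q103-GFP after 100 nM tebufenozide induction; library tested in dose series, with ATPLite reagent added in the multiplex.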
ALDH1A1 block: ALDH1A1 (human) enzyme inhibition; AID 1030; Purified ALDH1A1, NADH fluorescence, propionaldehyde substrate; 7.3% of 220,000 active; P00352; Potency, µM (highest dose often 75.3 µM), without a hit: top-dose activity, negative = inhibition, usual class: inhibitors;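 also: plate controls were no enzyme wells and a reference inhibitor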
Target sequence (P00352 whole entry, looked up): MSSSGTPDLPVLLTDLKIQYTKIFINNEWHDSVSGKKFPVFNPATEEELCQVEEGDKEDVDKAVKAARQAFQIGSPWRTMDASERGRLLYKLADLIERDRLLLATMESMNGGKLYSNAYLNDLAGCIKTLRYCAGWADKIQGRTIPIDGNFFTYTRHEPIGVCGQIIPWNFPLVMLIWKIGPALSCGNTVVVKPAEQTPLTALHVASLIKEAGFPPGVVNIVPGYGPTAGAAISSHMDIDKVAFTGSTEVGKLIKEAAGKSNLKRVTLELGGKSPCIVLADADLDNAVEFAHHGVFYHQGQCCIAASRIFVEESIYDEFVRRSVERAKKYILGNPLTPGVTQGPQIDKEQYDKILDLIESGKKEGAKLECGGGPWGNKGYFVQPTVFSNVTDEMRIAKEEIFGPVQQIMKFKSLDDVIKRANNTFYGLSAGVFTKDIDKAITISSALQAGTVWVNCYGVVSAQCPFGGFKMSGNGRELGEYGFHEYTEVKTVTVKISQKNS
HPGD inh: HPGD (human) dehydrogenase inhibition | P15428 | purified HPGD, NADH fluorescence kinetic, PGE2 substrate | Potency, µM, inactives show at the highest dose activity change, negative = inhibition, usual class: inhibitors | 4.3% of 150,000 active; also: % is scaled to controls: 0 for no effect and ±100 for the full control effect
Target sequence (P15428 whole entry, looked up): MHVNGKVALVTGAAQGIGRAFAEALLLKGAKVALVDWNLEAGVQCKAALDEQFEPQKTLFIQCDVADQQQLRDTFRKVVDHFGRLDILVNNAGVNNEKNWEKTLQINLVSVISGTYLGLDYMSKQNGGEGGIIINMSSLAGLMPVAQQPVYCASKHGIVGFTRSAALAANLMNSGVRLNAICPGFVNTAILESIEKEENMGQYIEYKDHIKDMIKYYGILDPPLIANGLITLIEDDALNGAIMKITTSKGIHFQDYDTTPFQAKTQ
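20 nM HPGD preincubated 15 min at room temperature with compound in 50 mM Tris-HCl pH 8, 0.01% Tween 20. Started with 1 mM NAD+ and 30 uM prostaglandin E2; NADH fluorescence (360/450 nm) read 5 times over 30-s intervals, last minus first.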
An asterisk follows results filed as active; ? = inconclusive; nt = no result shown; [ ] = remark or other dose. Unless noted, calls follow the shape of the dose curve; as a rule, active = well fitted inhibition curve with a large enough effect (not every such curve was filed as active); inconclusive = small, poorly fitted or top-dose-only effect, or another doubt; inactive = no such curve, though single readings can be large or run the other way. Potency is read from the fitted curve at half-maximal effect.

SMILES	LMNA splice mod	HTT cytoprotect	HttQ103 aggreg	ALDH1A1 block	HPGD inh
COc1cc2c3c(c1)C1(C(=O)N3C(C)(C)C=C2C)C(C#N)=C(N)Oc2cc(C)oc(=O)c21 (configuration not stated)	?	-9%	10%	4µM*	-9%
O=C(c1ccc(=O)oc1)N1CCCc2ccccc21	11%	-9%[0.074 µM]	16%	10µM*	?
COCCN1CN(S(=O)(=O)c2ccc(Cl)cc2)c2nc3ccccc3nc21	12%	-5%	0%	24µM*	-8%
COc1cccc(/C=N/n2c(-c3cc(C)[nH]n3)n[nH]c2=S)c1	nt	16%[10 µM]	12%[9.22 µM]	nt	nt
O=C(c1ccc2c(c1)OCO2)C1CCCN(C(=O)c2cnn(Cc3ccccc3)c2)C1 (configuration not stated)	?	-17%[10 µM]	5%[9.22 µM]	25µM*	nt
CN(C)c1ccc(C=Nc2ccccc2C(N)=O)cc1	?	-110%	-8%	?	?
Cc1ccccc1C(=O)N1CCN(c2ncnc3c2cnn3-c2ccccc2)CC1	?	-8%	?	7.9µM*	-4%
COc1ccc(S(=O)(=O)NCC2CCCN(C(=O)C3CCCC3)C2)cc1 (configuration not stated)	0%[46 µM]	12%[10 µM]	3%[9.22 µM]	3.5µM*	nt
CC1CCN(C(=O)c2ccc3c(Cl)c4c(nc3c2)CCCC4)CC1	nt	-15%	?	4.5µM*	nt
O=C1[C@H]2[C@@H](C(=O)N1c1cccc3ccccc13)C1(C(=O)c3ccccc3C1=O)N1CCC[C@@H]21	4%	-24%	?	11µM*	-13%
CCN(CC)S(=O)(=O)c1ccc(OC)c(NC(=O)Cn2cnc3c2c(=O)n(C)c(=O)n3C)c1	nt	23%[10 µM]	3%[9.22 µM]	2%	nt
CC1(C)CC(=O)C=C(NCCN2CCN(C(=O)Nc3ccccc3)CC2)C1	17%	7%[10 µM]	5.6µM*	-10%	0%
O=C(O)c1ccc(N2CC3CC(C2)c2cccc(=O)n2C3)c(NC(=S)Nc2ccc(Br)cc2)c1 (configuration not stated)	nt	?	-17%	?	nt
CN(C)S(=O)(=O)c1cc(NC(=O)CN2CCOCC2)ccc1Cl	?	-41%	-20%	-7%	nt
CCOC(=O)c1ccc(NC(=O)c2c(NC(=O)CCC(=O)O)sc3c2CCCCC3)cc1	nt	-22%[10 µM]	-7%[9.22 µM]	16µM*	nt
Nc1ccccc1C(=O)N1CCCC1	nt	6%	6%	?	nt
CCCn1c2c(c(O)c(C(=O)NC)c1=O)CCCC2	-5%	-19%[0.074 µM]	-24%	-11%	-17%
COc1cc(C(C#N)N2CCC(c3ccccc3)=N2)ccc1O (configuration not stated)	nt	28%[10 µM]	18%[9.22 µM]	nt	nt
CC(C)=CCC/C(C)=C/CO/N=C1/C[C@@H](O)[C@@H](O)[C@@H]2[C@@H]3C(=O)N(Cc4ccc5c(c4)OCO5)C(=O)[C@H]3CC[C@@H]12	nt	8%[10 µM]	nt	-5%[13.5 µM]	nt
COc1ccc(C)cc1NC(=O)c1cc(S(=O)(=O)N2CCN(c3cccc(C)c3C)CC2)ccc1F	28%[46 µM]	nt	nt	nt	nt
COc1cccc(Cc2nc3ccccc3nc2SCC(=O)N2CCc3ccccc32)c1	13%[46 µM]	nt	nt	nt	nt
O=C(c1ccco1)N1CCC2(CC1)CN(c1ccccn1)C2	nt	16%	nt	?	?
CCOC(=O)C(CS)NCCN[C@@H](CS)C(=O)OCC (some centres not stated)	nt	2%	17%	nt	nt
N#Cc1c(/N=C/c2ccc(Br)s2)sc2c1CCC2	0%	33%[10 µM]	10%	?	-11%
Cc1ccccc1C(=O)NNC(=S)Nc1cccc(C(F)(F)F)c1	?	nt	19%	18µM*	-24%
SMILES	LMNA splice mod	HTT cytoprotect	HttQ103 aggreg	ALDH1A1 block	HPGD inh
O=C(Nc1nccs1)c1ccc(-c2ccc(Cl)cc2)o1	-6%[46 µM]	1%[10 µM]	-5%[9.22 µM]	-12%	nt
COC(=O)c1cccc(NC(=O)c2nn(C(C)C)c(=O)c3ccccc23)c1	-4%	1%[10 µM]	-9%	-5%	-9%
COc1ccc(C(=O)NC(CC(=O)O)c2cc([N+](=O)[O-])ccc2Cl)c(SC)c1 (configuration not stated)	19%[9.22 µM]	-32%	16%	8.9µM*	nt
Cc1cccc(CN2C(=O)CC(c3ccc(Cl)cc3)c3c(C)nn(-c4nc(C)cc(C)n4)c32)c1 (configuration not stated)	10%[46 µM]	nt	nt	nt	nt
O=C1O/C(=C\Br)CC[C@@H]1c1cccc2ccccc12	nt	28%[1.9 µM]	nt	nt	nt
O=c1c(-c2ccco2)[n+]([O-])c2ccccc2n1OCc1ccccn1	10%	-13%	16%	10µM*	-19%
CCOC(=O)NC(NS(=O)(=O)c1ccccc1)(C(=O)OCC)C(F)(F)F (configuration not stated)	1%	nt	-20%	2%	-10%
CCN1CCN(c2nc3c(C)cccn3c(=O)c2/C=C(\C#N)S(=O)(=O)c2ccc(C)cc2)CC1	13%	-6%	0%	-9%	?
NC(C(=O)O)c1cccc(O)c1 (configuration not stated)	nt	-69%	nt	20%	nt
N#Cc1cc2ccccc2nc1SCc1ccccn1	4%	-67%[10 µM]	-19%	-7%	25µM*
CCN(Cc1ccccc1)C(=O)c1ccc(CNS(=O)(=O)c2ccc(C)cc2)cc1	?	nt	2%	2µM*	?
C/C(=N\Nc1nc2c(s1)CCCC2)c1ccccc1	-20%	-16%	-33%	25µM*	-30%
Cc1nn(C)cc1CNC(=O)Nc1ccc(Cl)c(Cl)c1	1%	0%	-14%	-16%	16µM*
CCCCC/C=C\C/C=C\CCCCCCCCCC(=O)NC(C)C(=O)O (configuration not stated)	nt	nt	nt	1%	-5%
C[C@@H](CN1c2ccccc2Sc2ccccc21)N(C)C	-15%	-14%[40.3 µM]	nt	-4%[20.9 µM]	-14%
O=C(Nc1cccc2ncccc12)c1ccc(F)cc1	-12%	23%[10 µM]	-12%	2%	-4%
COc1ccc(N2C(=O)CC(NCCNc3ccc([N+](=O)[O-])cn3)C2=O)cc1 (configuration not stated)	?	nt	-10%	1.8µM*	-16%
CN(C)c1nc(OCCNC(=O)Nc2ccccc2)nc(N2CCCCC2)n1	nt	6%[10 µM]	-1%[9.22 µM]	0.89µM*	nt
O=C(CSc1nc2ncc(Br)cc2[nH]1)c1ccc([N+](=O)[O-])cc1	-3%	-15%[10 µM]	-14%	?	8.9µM*
O=C(/C=C/c1ccccn1)c1ccc(Br)cc1O	-7%	nt	9%	-1%	-2%
O=C(c1cccnc1)N1CCN(Cc2cccc(Br)c2)CC1	-4%	?	?	10µM*	-11%
Cc1ccc(C2CC(=O)Oc3ccc(O)cc32)cc1 (configuration not stated)	nt	-76%[96.6 µM]	nt	32µM*	?
CCC(NC(=O)Nc1nnc(C(F)(F)F)s1)(C(F)(F)F)C(F)(F)F	?	-73%	1.6µM*	13%	-10%
CC(=O)c1sc2nc(-c3cccs3)cc(C(F)(F)F)c2c1N	5%	-12%[0.074 µM]	11%	?	-29%
COc1ccc(C2=NCCn3cccc32)c(OC)c1	-1%	nt	-5%	-3%	-6%
O=C(CSC1=NCCS1)c1ccc(Cl)cc1	-27%[46 µM]	-42%	2%	?	nt
